In PubChem BioAssay (EPA / NIEHS) one finds outcome data, which are given here for 33 molecules.

Results filed as inconclusive are left out. Calls of active or inactive are those of the source. How the source made its calls: active means hit-call score of the fitted dose curve at least 0.9, where 1 is the maximum; inconclusive means response in the unintended direction; inactive means score below 0.9.

Sequence of Glyceraldehyde-3-phosphate dehydrogenase (Homo sapiens) (P04406 whole entry, looked up): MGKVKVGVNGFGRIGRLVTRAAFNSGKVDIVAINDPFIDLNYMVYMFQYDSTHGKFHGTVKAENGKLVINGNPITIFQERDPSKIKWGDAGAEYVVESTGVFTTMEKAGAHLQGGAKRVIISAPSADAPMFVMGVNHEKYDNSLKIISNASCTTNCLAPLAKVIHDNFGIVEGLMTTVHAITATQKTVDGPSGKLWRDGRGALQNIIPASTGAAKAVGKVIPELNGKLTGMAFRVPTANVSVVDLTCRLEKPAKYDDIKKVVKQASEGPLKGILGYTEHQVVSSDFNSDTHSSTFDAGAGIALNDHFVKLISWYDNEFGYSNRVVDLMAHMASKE

Read-out in this assay: Glyceraldehyde-3-phosphate dehydrogenase (Homo sapiens) (UniProt P04406)
The assay can be described thus: CLD_GAPDH_6hr: CellzDirect (CLD) Gene Expression Assay for Baseline Control (Glyceraldehyde 3-phosphate dehydrogenase) at 6 hours (AID 2283681). How it is done:
CLD_6hr is a cell-based, multiplexed-readout assay that uses hepatocyte, a human liver primary cell, with measurements taken at 6 hours after chemical dosing in a 96-well plate.CLD_GAPDH_6hr is one of 16 assay component(s) measured or calculated from the CLD_6hr assay. It is designed to make measurements of mRNA induction, a form of inducible reporter, as detected with chemiluminescence signals by Quantitative Nuclease Protection Assay (qNPA) technology.Data from the assay component CLD_GAPDH_6hr was analyzed at the endpoint, CLD_GAPDH_6hr, in the positive analysis fitting direction relative to DMSO as the negative control and baseline of activity. Using a type of inducible reporter, gain-of-signal activity can be used to understand changes in the reporter gene as they relate to the gene GAPDH. Furthermore, this assay endpoint can be referred to as a secondary readout, because this assay has produced multiple assay endpoints where this one serves a background control function. To generalize the intended target to other relatable targets, this assay endpoint is annotated to the background measurement intended target family, where subfamily is baseline control.
Human hepatocyte cultures were treated daily for two consecutive days with fresh dosing solutions containing appropriate concentrations of the 320 ToxCast chemicals (chemical identities were blinded to CellzDirect and other ToxCast collaborators), vehicle control (0.2% DMSO), and positive control inducers as summarized in Table 1. Due to the large number of treatment groups and chemicals examined, the ToxCast chemicals were divided into two groups (spanning two independent cultures of hepatocytes from separate donor preparations (Hu778: ToxCast plates 1 and 2; Hu776: ToxCast plates 3 and 4). Each preparation of human hepatocyte cultures was treated with respective vehicle control, medium only control, set of six positive controls/reference chemicals for the five hepatic receptor pathways, and a subset of eight of the ToxCast chemicals (indoxacarb, pyrithiobac-sodium, norflurazon, cyhalofop-butyl, methomyl, thiram, acetochlor, and propiconazole). These replicate data, coupled with internal replicates designed within the blinded ToxCast chemical library, provided additional data to evaluate interindividual differences between hepatocyte preparations and their potential impact on chemical profiles.Cell morphology and integrity were evaluated using phase-contrast microscopy as an indicator of hepatocyte cell health (Tyson & Green, 1987). Cultures for each treatment group (i.e., media, vehicle [0.2% DMSO], positive control inducers [multiple concentrations], and the ToxCast chemicals [multiple concentrations]) were observed and cell morphology was assessed relative to vehicle control cultures at each harvest time point (0, 6, 24, or 48 h). […] Images were evaluated at the conclusion of the study to assess changes in cell integrity and account for the effects of chemical exposure on uncharacteristic changes in concentration-dependent gene expression profiles. The results from these determinations of apparent cytotoxicity were annotated (yes/no) alongside the corresponding qNPA data for reference.At the conclusion of each treatment period, hepatocyte cultures (96-well) were washed with 1 volume of HBSS, lysed by addition of 25 ul ArrayPlate lysis buffer (HTG, Tucson, AZ), and 70 ul/well of Denaturation Oil, denatured by incubation at 95C for 10 min, and frozen at approximately -70C until analysis by nuclease protection assay (qNPA) (Roberts et al., 2007). For qNPA analysis, cell lysates were thawed at 50C for approximately 30 min, qNPA probes were added, and samples were incubated at 95C for 10 min to begin the detection process by denaturing the target RNA, dissociating the duplexes and secondary structure hybridization. At the conclusion of the hybridization period, S1 nuclease reagent was added to each sample to digest all nonprotected nucleotides at 50C for 60-90 min. […]
Take `Clc1ccccc1-c1nnc(-c2ccccc2Cl)nn1`: the outcome was inactive.

In the case of `CC1(C)C(C=C(Cl)Cl)C1C(=O)OC(C#N)c1ccc(F)c(Oc2ccccc2)c1` (stereo not drawn), the result was inactive.

For the molecule `O=C(O)CCCOc1ccc(Cl)cc1Cl`, the outcome was inactive.

On to `OCCOc1ccccc1`, for which the outcome was inactive.

For `O=C(O)COc1ccc(Cl)cc1Cl`, the molecule was called inactive.

`COP(=O)(OC)OC=C(Cl)Cl`: the molecule was called inactive.

For the molecule `[2H]C1([2H])[n+]2ccccc2-c2cccc[n+]2C1([2H])[2H]`, the molecule was called inactive.

In the case of `CN1CSC(=S)N(C)C1`, the result was inactive.

In the case of `C[C@H]1[C@H](c2ccc(Cl)cc2)SC(=O)N1C(=O)NC1CCCCC1`, the result was inactive.

As to `Oc1cc(Cl)ccc1Oc1ccc(Cl)cc1Cl`, the molecule was called inactive.

As for `CC(C)(C)C(O)/C(=C\c1ccc(Cl)cc1Cl)n1cncn1` (stereo not drawn), the outcome was inactive.

As for `COc1cc(OC)nc(NC(=O)NS(=O)(=O)c2cc(NC=O)ccc2C(=O)N(C)C)n1`, the call was inactive.

Regarding `O=C1c2ccccc2C(=O)N1SC(Cl)(Cl)Cl`, the molecule was classed as inactive.

In the case of `O=[N+]([O-])c1c(Cl)c(Cl)c(Cl)c(Cl)c1Cl`, the outcome was inactive.

For the molecule `CNC(=O)Oc1cccc(N=CN(C)C)c1`, the call was inactive.

On to `O=S1OCC2C(CO1)C1(Cl)C(Cl)=C(Cl)C2(Cl)C1(Cl)Cl` (stereo not drawn), for which the molecule was called inactive.

`O=[N+]([O-])/N=C1\NCCN1Cc1ccc(Cl)nc1`: the molecule was classed as inactive.

`CC(C)(C)C(O)C(Oc1ccc(Cl)cc1)n1cncn1` (stereo not drawn): the molecule was called inactive.

In the case of `O=C(O)C(F)(F)C(F)(F)C(F)(F)C(F)(F)C(F)(F)C(F)(F)C(F)(F)F`, the result was inactive.

On to `CCC(C)(C)C(=O)OC1=C(c2ccc(Cl)cc2Cl)C(=O)OC12CCCCC2`, for which the molecule was classed as inactive.

Turning to `CCS(=O)(=O)c1cccnc1S(=O)(=O)NC(=O)Nc1nc(OC)cc(OC)n1`, the call was inactive.

For the molecule `CNC(=O)CSP(=S)(OC)OC`, the call was inactive.

Consider `CCOCN(C(=O)CCl)c1c(C)cccc1CC`, for which the molecule was called inactive.

For `Cc1cc(C)nc(NC(=O)NS(=O)(=O)c2ccccc2C(=O)OC2COC2)n1`, the result was inactive.

In the case of `CC(C)N(C(=O)COc1nnc(C(F)(F)F)s1)c1ccc(F)cc1`, the result was inactive.

On to `CCOc1nc(NC)nc(NC(=O)NS(=O)(=O)c2ccccc2C(=O)OC)n1`, for which the outcome was inactive.

`COC(=O)c1ccccc1S(=O)(=O)NC(=O)N(C)c1nc(C)nc(OC)n1`: the molecule was called inactive.

Turning to `CC[C@H](C)[C@H]1O[C@]2(C=C[C@@H]1C)C[C@@H]1C[C@@H](C/C=C(\C)[C@@H](O[C@H]3C[C@H](OC)[C@@H](O[C@H]4C[C@H](OC)[C@@H](O)[C@H](C)O4)[C@H](C)O3)[C@@H](C)/C=C/C=C3\CO[C@@H]4[C@H](O)C(C)=C[C@@H](C(=O)O1)[C@]34O)O2` (tested in a mixture with another compound), the molecule was classed as inactive.

On to `CNC(=O)Oc1ccccc1OC(C)C`, for which the molecule was called inactive.

Take `COC(=O)c1ccccc1S(=O)(=O)NC(=O)Nc1nc(C)nc(OC)n1`: the call was inactive.

With `Oc1ccc(Cl)cc1Cc1ccccc1`, the call was inactive.

As to `CCCN(CCOc1c(Cl)cc(Cl)cc1Cl)C(=O)n1ccnc1`, the result was inactive.

Take `N#CN`: the molecule was called inactive.
